# AGP1-GFP MLPCN – modulators of AGP1-GFP expression in yeast TOR pathway, primary screen, cell-based, multiplex flow cytometry, S. cerevisiae, MLPCN library. GFP response vs DMSO, % at 10 µM. 3 h; GFP as percent of DMSO wells. 320,000 tested, 0.02% active;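 active means GFP response relative to DMSO above a set limit, near screen average plus 3 SD, cut at about 150% in these data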;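 further: median GFP channel fluorescence of the gated AGP1 strain per well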
# CIT2 TOR yeast – modulators of CIT2-GFP expression in yeast, primary screen, S. cerevisiae, GFP fusion, multiplex flow cytometry, MLPCN library | GFP response vs DMSO, % at 10 µM | S. cerevisiae CIT2-GFP strain, 3 h; 100 means same as DMSO wells | 320,000 tested, 0.065% active | AID 2029, 2009;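 active means GFP response relative to DMSO above a set limit, near the screen mean plus 3 SD, cut at about 150% in these data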;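 further: ratio of well median GFP fluorescence to mean of DMSO wells on the plate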
# MEP2 TOR yeast – modulators of MEP2-GFP levels in yeast, primary screen, S. cerevisiae, multiplex flow cytometry, MLPCN library; S. cerevisiae MEP2-GFP strain, 3 h; 100% = DMSO control level; AID 2016, 2009; 330,000 tested, 0.51% active; GFP response vs DMSO, % at 10 µM;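 active means GFP response versus DMSO above a set limit, roughly screen mean plus 3 SD, cut at about 180% in these data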;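 further: median GFP fluorescence of the barcode-gated MEP2-GFP cells per well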
# RPL19A TOR yeast – RPL19A-GFP expression modulators in yeast, primary screen, cell-based, S. cerevisiae, multiplex flow cytometry, MLPCN; S. cerevisiae RPL19A-GFP strain, 3 h; hits give low values; percent response vs DMSO, % at 10 µM; 330,000 tested, 0.3% active;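 active means percent response vs DMSO below 50%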;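 further: median channel GFP fluorescence of the barcoded RPL19A-GFP strain; lower means less RPL19A-GFP as with rapamycin TOR inhibition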
# LAP4-GFP MLPCN – modulators of LAP4-GFP expression in yeast, primary screen, S. cerevisiae, multiplex flow cytometry, MLPCN library. 3 h; median GFP as percent of DMSO wells. GFP response vs DMSO, % at 10 µM. 320,000 tested, 0.34% active;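 active means GFP response vs DMSO above a set limit, about the screen mean plus 3 SD, cut at about 150% in these data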
# LAP4 cherry2 – LAP4-GFP expression modulators in yeast, confirmation, cell-based, second cherry pick, flow cytometry; shares compounds with LAP4-GFP MLPCN; S. cerevisiae LAP4-GFP strain, 3 h; GFP response vs DMSO, % at 10 µM; 590 tested, 20% active;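 active means GFP signal as percent of the solvent control above about 150%, meaning raised reporter expression, limit read from the data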
# MEP2 cherry2 – modulators of MEP2-GFP levels in yeast, confirmation, S. cerevisiae, flow cytometry GFP, second cherry picks; shares compounds with LAP4-GFP MLPCN; S. cerevisiae MEP2-GFP strain, 3 h; GFP response vs DMSO, % at 10 µM; 590 tested, 10% active;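 active means GFP signal above 150% of the solvent control wells, that is a rise of more than half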;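 further: median channel GFP fluorescence of all gated yeast cells per well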
# RPL19A-GFP pick2 – RPL19A-GFP modulators in TOR pathway yeast, confirmation, cell-based, S. cerevisiae, flow cytometry, second cherry pick; shares compounds with LAP4-GFP MLPCN; S. cerevisiae RPL19A-GFP strain, 3 h; hits give low values; 100% means same as DMSO wells; GFP response vs DMSO, % at 10 µM; 590 tested, 3% active; AID 2623, 2010;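 active means under 65% GFP response relative to DMSO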;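 further: median GFP channel fluorescence per well over the all cells gate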
# CIT2-GFP pick2 – modulators of CIT2-GFP expression in yeast, confirmation, flow cytometry, second cherry pick, single plex | GFP response vs DMSO, % at 10 µM | shares compounds with LAP4-GFP MLPCN | S. cerevisiae CIT2-GFP strain, 3 h; DMSO control wells read 100% | 590 tested, 8% active;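 active means GFP response vs DMSO above about 150%, limit read from the data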;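 further: median green fluorescence per well over all gated yeast cells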
# AGP1-GFP pick2 – AGP1-GFP expression modulators, hit retest, confirmation, cell-based, flow cytometry, S. cerevisiae, cherry pick set 2; percent response vs DMSO, % at 10 µM; 590 tested, under 10 active; AID 2643, 2010; shares compounds with LAP4-GFP MLPCN; S. cerevisiae AGP1-GFP strain, 3 h;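 active means over 150 percent of DMSO response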;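 further: median GFP channel fluorescence over all cells without mother daughter split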
# Yeast autofluor – compound autofluorescence in yeast s288c, dose response, artefact control for yeast TOR pathway GFP screen, s288c strain | fluorescence change (kMESF span) at 33 µM | shares compounds with LAP4-GFP MLPCN | S. cerevisiae s288c, 520 nm autofluorescence, flow cytometry, 3 h; hits give high values; zero means same as solvent-only cells | 610 tested, under 10 active;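 active means fluorescence span over the dose series, or activity score, above about 33, limit read from the data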
# A number is an active result; 0 = inactive; - = no result shown. The list is not random: actives were taken first. Their share in the collection is about 0.92%.
SMILES,AGP1-GFP MLPCN,CIT2 TOR yeast,MEP2 TOR yeast,RPL19A TOR yeast,LAP4-GFP MLPCN,LAP4 cherry2,MEP2 cherry2,RPL19A-GFP pick2,CIT2-GFP pick2,AGP1-GFP pick2,others
O=C(CN(C1CCCCC1)S(=O)(=O)c1ccc(Cl)cc1)N1CCOCC1,0,0,0,0,0,0,0,0,0,0,
O=C(CSc1ccc(-c2ccccc2)nn1)N1CCCCC1,0,0,0,0,0,-,-,-,-,-,
Nc1nc(N)c2nc(CNc3ccc(C(=O)NC(CCC(=O)O)C(=O)O)cc3)cnc2n1 (stereo unspecified),0,0,0,0,299,327,218,0,157,0,Yeast autofluor=0
CCOC(=O)COc1ccc2ccccc2c1/C=C/[N+](=O)[O-],0,0,0,0,230,293,0,0,0,0,Yeast autofluor=0
NN(CCO)C(=S)Nc1ccc(Cl)cc1,0,0,0,0,0,-,-,-,-,-,
CC(C)OC(=O)CSc1nc2ncccc2[nH]1,0,0,0,0,171,0,0,0,0,0,
O=C1C2CC=CCC2C(=O)N1Cc1ccccc1 (stereo unspecified),0,0,0,0,0,-,-,-,-,-,
Cc1ccc2[nH]c(C)c(/C=C/c3cc[n+](C)cc3)c2c1,0,224,344,0,209,-,-,-,-,-,Yeast autofluor=0
CC(=O)c1sc2nc(-c3cccs3)ccc2c1N,0,0,0,0,175,0,0,0,0,0,
O=C(O)Cn1c(=O)c2c(c3ccccc31)CCC2,0,0,881.3,0,0,0,0,0,0,0,
COc1ccc(S(=O)(=O)NCC2CCCN(Cc3ccccc3C)C2)cc1 (stereo unspecified),0,0,0,0,0,-,-,-,-,-,
COc1ccc(OCCOc2ccccc2[N+](=O)[O-])cc1,0,0,0,0,0,-,-,-,-,-,
CCCc1cc(=O)oc2c(CN3CCCC3)c(O)c(Cl)cc12,0,0,0,0,0,-,-,-,-,-,
O=C(Nc1ccc(C(=O)N2CCCC2)cc1)c1ccccc1Br,0,0,0,0,0,-,-,-,-,-,
NS(=O)(=O)c1ccc(CCNC(=O)C(=O)c2cn(CC(=O)N3CCOCC3)c3ccccc23)cc1,0,171,0,0,0,0,0,0,0,0,
CCOc1ccc(NC(=O)CCC(=O)NNC(=O)COc2ccc(C)cc2)cc1,0,0,0,0,0,-,-,-,-,-,
Cc1noc(C)c1S(=O)(=O)Nc1ccc(C(=O)N2CCc3ccccc3C2)cc1,0,0,0,0,0,-,-,-,-,-,
Cc1nn(C)c(C)c1N1C(=O)c2cccc3c(Br)ccc(c23)C1=O,0,0,0,0,0,-,-,-,-,-,Yeast autofluor=0
Cc1ccc(Cn2c(=N)c(C(=O)NCC3CCCO3)cc3c(=O)n4ccccc4nc32)cc1 (stereo unspecified),0,0,0,0,0,-,-,-,-,-,
Cc1cccc(NC(=O)C(C)C(=O)c2ccccc2)c1 (stereo unspecified),0,0,0,0,0,0,0,0,0,0,
C=CCNC(=O)c1ccc(Cn2c(=S)[nH]c3cc4c(cc3c2=O)OCO4)cc1,0,0,0,0,0,-,-,-,-,-,
CCN(CC(=O)NCc1ccc(Cl)cc1)C(=O)CSCC(=O)Nc1ccc(C)cc1,0,0,0,0,0,-,-,-,-,-,
O=C(CCC(=O)c1ccccc1)NCc1ccccc1,0,0,0,0,0,-,-,-,-,-,
O=C(CSc1ccc(F)cc1)Nc1cccc(S(=O)(=O)N2CCOCC2)c1,0,0,0,0,170.2,0,0,0,0,0,
COc1cc(C(=O)COC(=O)c2ccco2)cc(OC)c1OC,0,0,0,0,186,0,0,0,0,0,
SMILES,AGP1-GFP MLPCN,CIT2 TOR yeast,MEP2 TOR yeast,RPL19A TOR yeast,LAP4-GFP MLPCN,LAP4 cherry2,MEP2 cherry2,RPL19A-GFP pick2,CIT2-GFP pick2,AGP1-GFP pick2,others
CCC(C)(C)n1nnnc1C(c1ccccc1)N1CCc2ccccc2C1 (stereo unspecified),0,0,0,0,0,-,-,-,-,-,
O=C(O)CCC(NC(=O)OCc1ccccc1)C(=O)O (stereo unspecified),0,0,0,0,0,-,-,-,-,-,
Cc1cc(-c2n[nH]c(=S)n2/N=C/C(Cl)=C/c2ccccc2)n[nH]1,0,0,0,0,0,-,-,-,-,-,
O=C(NC1CCCc2c1cnn2-c1ccc(F)cc1F)c1csnn1 (stereo unspecified),0,0,0,0,0,-,-,-,-,-,
CC12CCC(=O)N1C(C(=O)NCc1ccc(Cl)cc1Cl)CS2 (stereo unspecified),0,0,0,0,0,-,-,-,-,-,
COc1ccc(C2=CC(=O)N(Nc3ccccc3)C2=O)cc1,0,0,0,0,232,-,-,-,-,-,Yeast autofluor=0
CCN(CC)c1ccc(/C=C2/C(=O)c3ccc(C(=O)O)cc3C2=O)cc1,0,231.2,364.9,0,298.4,284.6,377.3,0,250.3,0,Yeast autofluor=0
Cc1noc(C)c1C(=O)Nc1ccc(N(C)C)cc1,0,162,0,0,0,0,0,0,0,0,
O=C(O)Cc1sc(NC2CCCCC2)nc1-c1ccc(Cl)cc1,0,0,0,0,0,-,-,-,-,-,
CCc1cc2cc(C)cc(C)c2[nH]c1=S,0,0,0,0,0,-,-,-,-,-,
CC(C)(C)C1C/C(=C/c2ccccn2)C(=O)/C(=C/c2ccccn2)C1 (stereo unspecified),0,0,0,0,162,181,0,0,0,0,Yeast autofluor=0
CC(=O)N1NC(=Nc2ccccc2)SC1(C)C,0,0,0,0,0,0,0,0,0,0,
O=C(O)C1Sc2[nH]c(=O)sc2C2c3cc(Br)ccc3OC(=O)C12 (stereo unspecified),0,0,0,0,151,-,-,-,-,-,Yeast autofluor=0
O=C(NCCN1CCCC1)c1ccc(Cn2c(=S)[nH]c3cc4c(cc3c2=O)OCO4)cc1,0,0,0,0,152.7,0,0,0,0,0,

# Screening results from PubChem.
